About 210 (19%) of roughly 1,100 compounds were called active. Only a sample is shown. Potency and affinity values are given separately. Unmarked numbers belong to inactive results. How the calls were made is not given here.

One may read the viability as a read-out of living cells in per cent, often relative to untreated cells.

This assay is described as follows: host cell cytotoxicity, dose response, cytotoxicity control for SV40 T antigen inhibitor project, selected hits (AID 2102).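 Further: cells exposed to compounds for 72 hours; 100% = mean of untreated cell control wells.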 Particulars: Host cell viability cytotoxicity counter-screen; series mostly up to 50 µM; viability: at the top concentration. For orientation: The purpose of a counterscreen is to sort out artefacts and off-target activity.
As to `COc1cc([N+](=O)[O-])ccc1NC(=O)Oc1ccc(NC(C)=O)cc1`, the “viability” value was 111%.
Turning to `O=C1CC(=O)N(Cc2ccco2)C(=O)N1`, the “viability” value was 92.7%.
The same measure, in the same setting: then `COc1ccc(NCC(O)Cn2cnc3c2c(=O)n(C)c(=O)n3C)cc1` (stereo not drawn), with 87.5%; and `CCN(CC)c1ccc(NC(=O)COC(=O)c2ccc3ccccc3n2)cc1`, with 107%; and `COc1cc(/C=c2\sc3n(c2=O)CCCN=3)ccc1O`, with 113%.
Turning to `Cc1nn(CC(=O)Nc2ccc(N(C)C)cc2)c(C)c1[N+](=O)[O-]`, the “viability” value is 90%.
Take `Cc1cc(=O)oc2c(N)c(O)ccc12`: the “viability” value is 112%.
In the case of `Cc1cc(C)c2c(c1)NC(C(=O)O)C1CC=CC21` (stereo not drawn), the “viability” value was 101%.
In the case of `CCOc1cc(/C=N/Nc2ncnc(Cl)c2N)ccc1O`, the “viability” value was 93.8%.
Take `O=c1cc(-c2ccc(O)c(O)c2)oc2c(C3O[C@H](CO)[C@@H](O)[C@H](O)[C@H]3O)c(O)cc(O)c12` (stereo partly drawn): the “viability” value is 98.5%.
As to `O=c1cc(-c2ccc(O)c(O)c2)oc2cc(O)c(C3OC(CO)C(O)C(O)C3O)c(O)c12` (stereo not drawn), the “viability” value was 97.3%.
Turning to `COc1cc(/C=N\NC(=O)CNC(=O)c2cccc([N+](=O)[O-])c2)ccc1O`, the “viability” value was 97.5%.
With `Nc1ccc(OCCCc2c(N)nc(N)nc2N)cc1`, the “viability” value is 110%.
For the molecule `COc1ccccc1NC(=O)Oc1ccc(NC(=O)c2ccco2)cc1`, the “viability” value is 101%.
For `Cc1cccc(/C=N/n2c(-c3ccncc3)n[nH]c2=S)c1`, the “viability” value is 92.2%.
The same measure, in the same setting: the result for `S=c1[nH]nc(-c2ccc(Cl)cc2)n1/N=C/C=C/c1ccco1` reads 93%; that for `Oc1ccc(-c2cn3ccccc3n2)cc1O`, 136%; that for `C1=Cc2ccccc2Nc2ccccc21`, 109%.
For `C[C@@H]1O[C@@H](OC2C(O)C(OCCc3ccc(O)c(O)c3)OC(CO)C2OC(=O)/C=C/c2ccc(O)c(O)c2)[C@H](O)[C@H](O)[C@H]1O` (stereo partly drawn), the “viability” value was 99.6%.
On the same count and under the same terms, the result for `CCOc1cc(/C=C2\N=C3CCCCCN3C2=O)ccc1O` reads 107%.
Take `Cc1nc(N)sc1N=Nc1c(C)n(C)n(-c2ccccc2)c1=O`: the “viability” value is 103%.
On the same count and under the same terms, then `O=Cc1sc(=O)n(Cc2cccc(C(=O)O)c2)c1Cl`, with 102%.
Turning to `CN=c1scc(C)n1/N=C/c1ccc(O)cc1O`, the “viability” value is 83.5%.
On the same count and under the same terms, then `CC(C)(C)OC(=O)N/N=C/c1ccc(N2CCOCC2)s1`, with 105%; and `O=C(CSc1nc2ccccc2c(=O)[nH]1)c1ccc(O)c(O)c1`, with 91.3%; and `O=C(O)c1cc(S(=O)(=O)O)cc(Nc2c3ccccc3nc3ccccc23)c1O`, with 104%.
Take `CN(C)c1ccc(NC(=O)CSc2nnc(-c3cnccn3)n2C)cc1`: the “viability” value was 103%.
With `O=C1Nc2ccccc2/C1=N\N=C\c1ccc(O)c(O)c1`, the “viability” value was 82.8%.
With `C/C(CC(=O)Nc1ccc(N(C)C)cc1)=N\NC(=O)c1ccc(Cl)cc1Cl`, the “viability” value is 96.1%.
Still for that read-out and setting: the result for `CN(C)c1ccc(Nc2cc(Cl)ncn2)cc1` reads 83.5%; that for `O=C(N/N=C/c1ccc(O)c(O)c1)c1cccc(S(=O)(=O)N2CCCC2)c1`, 107%.
Same read-out and setting: then `COc1ccc(/C=N\NC(=O)c2ccc(=O)[nH]n2)cc1O`, with 124%; and `N=C1/C(=C/c2ccc(Br)o2)C(=O)N=C2SC(CC(=O)N3CCCC3)=NN12`, with 93.3%.
`CN1CN(C)c2cccc3cccc1c23`: the “viability” value was 102%.
With `CCOc1ccc(S(=O)(=O)Nc2cc(Sc3ncn[nH]3)c3oc(=O)sc3c2)cc1`, the “viability” value was 80.8%.
For the molecule `COc1ccc(C2=CC3=C(Br)C(=O)C(C)(OC(=O)c4ccc(Cl)nc4)C(=O)C3=CO2)cc1` (stereo not drawn), the “viability” value is 90.3%.
On to `CCOc1ccccc1NC(=S)N1CCN(c2ccc(O)cc2)CC1`, for which the “viability” value was 93.7%.
For the molecule `O=C(NC(=S)N1CCN(c2ccc(O)cc2)CC1)c1cccs1`, the “viability” value was 105%.
Still for that read-out and setting: then `COc1cc(/C=N/NC(=O)CNC(=O)c2ccco2)ccc1O`, with 124%; and `O=C(COc1cccnc1[N+](=O)[O-])c1ccc(Cl)s1`, with 134%; and `CN(C)c1ccc(NC(=O)c2cccc(N3C(=O)CCC3=O)c2)cc1`, with 106%.
For the molecule `O=C(O)[C@H]1CCCC[C@H]1C(=O)Nc1ccc(Nc2ccccc2)cc1`, the “viability” value is 107%.
Still for that read-out and setting: the result for `CCOc1ccc(-c2nc(=S)[nH][nH]2)cc1` reads 98.2%; that for `COc1ccc(/C=N/NC(=O)c2cc(O)c(O)c(O)c2)cc1Cn1cc([N+](=O)[O-])cn1`, 92%; that for `C=CCNC(=S)Nc1ccc(N(C)C)cc1`, 97.9%.
Regarding `COc1cc(/C=N/NC(=O)c2ccc(Cn3cc([N+](=O)[O-])cn3)o2)cc(Br)c1O`, the “viability” value was 96.9%.
Turning to `CCc1cc(C(=O)N/N=C/c2ccc(O)cc2)c2ccccc2n1`, the “viability” value is 113%.
For the molecule `COc1cc(/C=N/NC2=NCCCCC2)ccc1O`, the “viability” value was 107%.
Consider `ClC(Cl)(c1nnnn1-c1ccccc1)c1nnnn1-c1ccccc1`, for which the “viability” value was 90.6%.
With `Oc1ccc(C2CNCCc3c2cc(O)c(O)c3Cl)cc1` (stereo not drawn), the “viability” value is 95.4%.
On to `S=c1[nH]nc(-c2n[nH]c3c2CCC3)n1/N=C/C=C/c1ccco1`, for which the “viability” value is 92.4%.
On the same count and under the same terms, then `COc1cc(/C=N/NC(=O)CCn2nnc3ccccc32)ccc1O`, with 98%; and `CC(C)C(=O)Nc1ccc(O)c(-c2csc(N)n2)c1`, with 104%.
For `Cc1cc2cc3c(N)[nH]nc3nc2cc1C`, the “viability” value is 104%.
As to `O=S(=O)(c1ccc(NC(=S)N/N=C/c2ccc(O)c(O)c2)cc1)N1CCOCC1`, the “viability” value was 95%.
For `CN(C)C(=S)Nc1ccc(N2CCOCC2)cc1`, the “viability” value was 101%.
For `Oc1ccc(NC(=S)Nc2ccccc2)cc1`, the outcome was inactive.
Take `O=C1/C(=C/C=C/c2ccco2)SC(=S)N1NS(=O)(=O)c1ccccc1`: the “viability” value is 110%.
In the case of `O=C(CN1C(=O)/C(=C/c2ccco2)SC1=S)Nc1ccc(O)c(C(=O)O)c1`, the “viability” value is 105%.
For `CCCCCCNC(=O)N[C@H](C(=O)NCCC[C@H]1CN2C(=NC[C@H]2C)N1CCC(c1ccccc1)c1ccccc1)C(C)O` (stereo partly drawn), the “viability” value was 94.3%.
Consider `COc1cccc(C=Nc2ccc(N3CCOCC3)cc2)c1O`, for which the “viability” value is 108%.
In the case of `COc1cc(CNc2ccc3c(c2)OCCO3)ccc1OCC(N)=O`, the “viability” value was 91.7%.
Turning to `Cc1nn(-c2ccccc2)c2[nH]c(=O)c(CNc3ccc(N4CCOCC4)cc3)cc12`, the “viability” value is 88.7%.
As to `COc1ccc(/C=N/Nc2nc(N3CCCC3)nc(N3CCCC3)n2)cc1O`, the “viability” value is 113%.
Take `Cc1cc(C)nc(SSc2nc(C)cc(C)n2)n1`: the “viability” value is 92.6%.
`CN1C=CC=C/C1=C(\C#N)c1nc2ccccc2[nH]1`: the “viability” value was 129%.
`O=Cc1cccn1-c1ccc(O)cc1`: the “viability” value is 101%.
In the case of `Cc1ccc(NC(=O)CN2C(=O)N/C(=C/c3cccn3-c3ccc(C(=O)O)cc3)C2=O)cc1`, the “viability” value was 125%.
Consider `O=C(O)C1Nc2c(O)cc(Cl)c([N+](=O)[O-])c2C2C=CCC12` (stereo not drawn), for which the “viability” value is 112%.
`CN(C)c1ccc(NC(=O)CSc2nc3c(c(=O)[nH]2)CCCC3)cc1`: the “viability” value is 89.6%.
With `Cc1ccc(C2=NOC(=O)/C2=C\c2ccc(C)o2)cc1`, the “viability” value is 95.6%.
Consider `CC1=NOC(=O)/C1=C\c1ccc(-c2ccc(Cl)c(C(=O)O)c2)o1`, for which the “viability” value was 98.5%.
Turning to `O=C1C(=Cc2ccc(Br)o2)C(=O)c2ccccc21`, the “viability” value is 107%.
For the molecule `O=C1ON=C(c2ccccc2)/C1=C\c1ccco1`, the “viability” value is 99.4%.
As for `Nc1nc[nH]c(=O)c1N=Cc1ccccc1`, the “viability” value was 104%.
Turning to `O=C(c1ccco1)N1CCCC(Nc2ccc3c(c2)OCCO3)C1` (stereo not drawn), the “viability” value is 88.8%.
Regarding `c1cncc(CNc2ccc3c(c2)OCO3)c1`, the “viability” value was 101%.
Regarding `O=C(c1ccc2ccccc2c1)N1CCN(c2ccc(O)cc2)CC1`, the “viability” value is 92.7%.
On the same count and under the same terms, the result for `N#C/C(=C\c1ccc(O)c(O)c1)C(=O)c1ccc(O)c(O)c1` reads 99.4%; that for `CCOC(=O)c1ccc2c(c1)C1C=CCC1C(C(=O)O)N2` (stereo not drawn), 108%; that for `Oc1ccc(/C=N/NC(=S)NCC2CCCO2)cc1` (stereo not drawn), 91%.
For the molecule `COc1ccc(-c2nc(O)c3cnccn23)cc1`, the “viability” value was 100%.
As to `CCN(CC)c1ccc(NC(=O)c2ccccc2F)cc1`, the “viability” value is 85.1%.
As for `CCN(CC)c1ccc(NC(=O)c2ccco2)cc1`, the “viability” value was 100%.
On to `CC(=O)Nc1ccc(OC(=O)C(CCS(C)(=O)=O)N2C(=O)c3ccccc3C2=O)cc1` (stereo not drawn), for which the “viability” value is 103%.
In the case of `O=C(O)/C=C/c1ccc(O)c(O)c1`, the “viability” value is 104%.
As for `Oc1cc(O)cc(/C=C/c2ccc(O)c(O)c2)c1`, the “viability” value was 105%.
Same read-out and setting: the result for `COc1cc(/C=N/NC(=O)C(C)n2nnc3ccccc32)ccc1O` (stereo not drawn) reads 102%; that for `O=C(N/N=C/c1ccc(OC(=O)c2ccco2)cc1)c1ccc[n+]([O-])c1`, 107%.
As to `Oc1ccc(O)c(-c2cnns2)c1`, the “viability” value was 100%.
With `O=C1CC(c2ccc(O)c(O)c2)Oc2c1ccc(O)c2O` (stereo not drawn), the “viability” value was 104%.
On to `CC1=C(C)CS(=O)N(S(=O)(=O)c2ccc(Cl)cc2)C1` (stereo not drawn), for which the “viability” value is 103%.
Regarding `COc1cc(/C=N/Nc2nc3ccccc3[nH]c2=O)ccc1O`, the “viability” value was 111%.
`COc1cc(-c2nnc(SCc3cc(=O)oc4cc(O)c(O)cc34)o2)cc(OC)c1OC`: the “viability” value was 82.7%.
As to `COc1cccc(-n2c(=O)c3ccccc3n3c(=S)[nH]nc23)c1`, the “viability” value was 84.8%.
As for `CCN(CC)CCN1C(=O)C(=O)/C(=C(/O)c2ccc(C)cc2)C1c1cccnc1` (stereo not drawn), the “viability” value was 121%.
The same measure, in the same setting: then `CN=C1S/C(=C\c2ccc(O)c(OC)c2)C(=O)N1C`, with 98.9%.
As for `Cc1occc1C(=O)N/N=C/C=C/c1ccc(N(C)C)cc1`, the “viability” value was 91.2%.
Take `COc1cc(/C=C2/C(=O)NN(c3ccc(Cl)c(Cl)c3)C2=O)cc([N+](=O)[O-])c1O`: the “viability” value is 98%.
Turning to `Cc1ccc(/C=N\NC(=O)COc2ccc(C)cc2[N+](=O)[O-])cc1`, the “viability” value is 88.8%.
Same read-out and setting: then `CC(=O)CC1OC(=O)C(Br)=C1NCc1ccccc1` (stereo not drawn), with 98.4%; and `O=c1[nH]sc2ccccc12`, with 101%; and `CN(C)c1ccc(NC(=S)NCC2CCCO2)cc1` (stereo not drawn), with 95%.
`Cc1[nH]c2ccccc2c1-c1csc(NC(=O)CSCC(=O)O)n1`: the “viability” value is 113%.
With `O=C1COc2ccc(N3C(=O)C=CC3=O)cc2N1`, the “viability” value is 126%.
Turning to `COc1cc(/C=C2\C(=N)N3N=C(S(C)(=O)=O)SC3=NC2=O)ccc1OS(=O)(=O)c1ccc(C)cc1`, the “viability” value was 98.1%.
With `Cc1cc(-c2n[nH]c(=S)n2/N=C/c2c[nH]c3ccccc23)n[nH]1`, the “viability” value is 92.8%.
Regarding `Cc1ccc2cc3c(N)[nH]nc3nc2c1`, the “viability” value was 104%.
On the same count and under the same terms, then `COC(=O)CSc1nnc(CNc2ccc(OC)cc2)n1C`, with 101%.
In the case of `C=CS(=O)c1sc(Cl)c(N2CCOCC2)c1[N+](=O)[O-]` (stereo not drawn), the “viability” value is 102%.
On the same count and under the same terms, then `Cc1ccc2oc(=O)c(/C=C(\O)CC(C)C)nc2c1`, with 115%; and `Nc1ccc(Nc2nc3ccccc3[nH]2)cc1`, with 104%; and `CCOC(=O)C1=C(C)N(c2ccccc2)C(=O)/C1=C\c1ccc(O)c(OC)c1`, with 83%.

The values are drawn from PubChem BioAssay AID2102 (Southern Research Specialized Biocontainment Screening …, 2009).
